A selection: hits, their analogues and other compounds. The true share with any hit is near 8.1%.
Epigenetic reg = regulators of epigenetic silencing causing reporter derepression in mouse cells. murine LDR cells, GFP reporter derepression, 30 h. 280,000 tested, 0.2% active. AID 1865. Potency, µM (series often up to 53.9 µM), inactives show top-dose GFP activation, hits mostly activators; note: % of control where 0% means no effect; nearly all actives have a fitted effect of over 60% in size
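Readout is the number of GFP-expressing murine LDR cells, counted by cytometry following washing. Cells were treated with compound for 30 h at 37 C; the stably integrated CMV-GFP locus is normally silent.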
ClpP mod = qHTS Assay for Activators of ClpP. 340,000 tested, 1.9% active. Potency, µM (top dose mostly 57.5 µM), for the others: at the top dose activity change, negative = active. purified B. subtilis ClpP, FRET peptide cleavage, 20 min; active = well fitted falling curve with a large enough effect; inconclusive = small, poorly fitted or top-dose-only effect; inactive = no such curve, though single readings can be large or run the other way; note: the source files actives as falling curves though it sought activators and does not explain the sign; nearly all actives have a fitted effect of over 65% in size
Target sequence (P80244 whole entry, looked up): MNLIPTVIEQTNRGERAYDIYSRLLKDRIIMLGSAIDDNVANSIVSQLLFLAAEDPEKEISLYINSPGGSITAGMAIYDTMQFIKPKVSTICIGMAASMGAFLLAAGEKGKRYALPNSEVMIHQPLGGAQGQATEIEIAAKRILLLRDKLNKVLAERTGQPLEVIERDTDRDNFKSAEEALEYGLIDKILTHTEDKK
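ClpP 10 microg/mL final, pH 8 Tris/KCl buffer with BSA, glycerol, Tween-20; compound pinned in; FRET-FV substrate; RT 20 min; Ex320/Em430; ΔFRET vs ADEP 5.8 microM, DMSO, no enzyme.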
RORg inh = ROR gamma (mouse) transcription inhibition. 310,000 tested, 5.4% active. P51450. Drosophila S2 Gal4-RORgamma UAS-luciferase reporter, 20 h. Potency, µM (titrated, usually from 53.6 µM), inactives show at the highest dose activity change, negative = inhibition, hits mostly inhibitors; note: % is set by controls: 0 for no effect and ±100 for the full control effect; nearly all actives have a fitted effect of over 60% in size
Target sequence (P51450 whole entry, looked up, the tested form may be a part): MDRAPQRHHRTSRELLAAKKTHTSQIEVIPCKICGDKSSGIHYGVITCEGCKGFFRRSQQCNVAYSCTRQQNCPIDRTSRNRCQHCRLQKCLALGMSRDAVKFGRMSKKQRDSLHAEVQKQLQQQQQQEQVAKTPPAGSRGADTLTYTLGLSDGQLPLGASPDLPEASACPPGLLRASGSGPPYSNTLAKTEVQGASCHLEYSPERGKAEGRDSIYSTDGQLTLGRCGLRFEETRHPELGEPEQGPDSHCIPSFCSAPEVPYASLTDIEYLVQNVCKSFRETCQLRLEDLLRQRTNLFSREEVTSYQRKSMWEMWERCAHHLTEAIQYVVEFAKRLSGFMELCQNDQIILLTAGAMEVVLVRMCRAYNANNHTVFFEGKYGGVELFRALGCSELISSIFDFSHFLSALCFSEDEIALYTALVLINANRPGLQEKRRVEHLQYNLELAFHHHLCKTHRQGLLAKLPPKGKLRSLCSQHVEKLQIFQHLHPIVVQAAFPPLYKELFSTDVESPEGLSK
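In this cell-based reporter format, copper sulfate (700 uM final) drives Gal4–ROR gamma fusion expression from a metallothionein promoter in Drosophila Schneider cells; compounds preincubated 1 hr, reporter read after 20 hr at ambient temperature.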
PINK1 modulator = changes PINK1 expression; Potency, µM (doses to about 76.6 µM), inactives show at the highest dose activation (PINK1 increase), actives largely listed as activators; AID 624263; PINK1 immunofluorescence, high-content cytometry, 24 h; 410,000 tested, 0.2% active; active = well fitted activation curve with a large enough effect; inconclusive = small, poorly fitted or top-dose-only effect; cell line not stated here; note: % of control where 0% means no effect; nearly all actives have a fitted effect of over 65% in size
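Stable cell line treated 24 h with compounds at 5 concentrations (CCCP controls), then fixed and immunostained for PINK1 plus nuclear and cell stains; PINK1 immunofluorescence quantified by laser-scanning microplate cytometry.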
Gal4-VP16 FLuc = counter-screen for ROR gamma inhibitors: Gal4-VP16 reporter; Potency, µM (highest dose often 53.6 µM), for inactives: at the highest dose activity, negative = inhibition, most hits filed as inhibitors; 310,000 tested, 3.5% active; AID 2546; Drosophila S2 Gal4-VP16 UAS-luciferase, luminescence, 20 h;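 note: Gal4-VP16 expression switched on by copper sulfate through the metallothionein promoter; % is set by controls: 0 for no effect and ±100 for the full control effect; nearly all actives have a fitted effect of over 50% in size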
Sfp inh = inhibitors of Bacillus subtilis Sfp phosphopantetheinyl transferase; Q9F4F7; Biochemical Sfp PPTase activity, qHTS; Potency, µM, for inactives: largest response in the series, negative = inhibition, hits mostly inhibitors; 310,000 tested, 3.5% active; AID 1490;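 note: the enzyme is Sfp with the accession as filed and its product quenches rhodamine fluorescence; 0% = enzyme reaction without inhibitor and -100% = no enzyme wells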
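With Hepes-Na pH 7.6 buffer containing 10 mM MgCl2, Sfp (15 nM) modified BHQ-2-YbbR (12.5 uM) using rhodamine-CoA (5 uM). Two reads 30 minutes apart at 525/598 nm yielded each well's rate.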
* = called active by the depositor; ? = inconclusive; . = not tested or not shown; [ ] = dose if it differs, or a comment. Unless noted, calls come from the whole dose curve; as a rule, active = well fitted curve in the direction sought with a large enough effect; inconclusive = small, poorly fitted or top-dose-only effect, or another doubt; inactive = no such curve, though single readings can be large; an effect the other way counts as inactive or inconclusive. Potency is the fitted concentration of half-maximal effect.

SMILES	Epigenetic reg	ClpP mod	RORg inh	PINK1 modulator	Gal4-VP16 FLuc	Sfp inh
Cn1nnnc1NCc1ccccc1F	.	-0.1%	0.631µM*	-0.8%	3.2%	-2.6%
O=C1C(=O)N(CCN2CCOCC2)C(c2cccnc2)/C1=C(/O)c1ccccc1 (stereo unspecified)	3.9%	.	4.7%	.	15.4%	6.5%
O=S(=O)(c1ccc2ccccc2c1)n1nc(-c2ccco2)nc1NCc1ccc(F)cc1	-2.4%	-1.1%	.	1.2%	.	.
CCC(C)NCCOCCOc1ccc(Cl)cc1Br (stereo unspecified)	-1.1%	?	-22.1%	-1.2%	-16.3%	50.1µM*
CCN(CC)C(=O)c1sc2nc(-c3cccs3)cc(-c3cccs3)c2c1N	?	-19.1%	-39.6%	2.4%	-1.4%	-5.9%
Cc1sc2ncnc(NCC(O)c3ccc([N+](=O)[O-])cc3)c2c1C (stereo unspecified)	.	.	?	2.5%	5.01µM*	3.6%
Cc1ccc(/C=c2\s/c(=C(/C#N)C(=O)N3CCCC3)n(Cc3ccco3)c2=O)s1	?	-1.6%	?	12.4%	-15.0%	12.6µM*
Cc1cc(=O)n(CC(=O)Nc2ccc([N+](=O)[O-])cc2)c(-n2nc(C)cc2C)n1	0.2%	4.0%	.	0.3%	.	.
Cc1cccc(NC(=O)c2cccc(NC(=O)Cc3cccs3)c2)c1	1.0%	.	3.4%	-2.1%	22.8%	-1.2%
CC(=O)Nc1ccc(S(=O)(=O)NCCOc2ccc(Cl)cc2C)cc1	1.5%	.	?	-2.1%	5.01µM*	-11.1%
O=C1CCN(Cc2cccc(C(F)(F)F)c2)CCN1Cc1ccccn1	.	.	.	1.5%	.	.
COc1ccc(Cn2c(N)c(C#N)c3nc4ccccc4nc32)cc1OC	5.9%	14.1µM*	-13.0%	0.1%	-20.2%	16.2%
COc1ccc(S(=O)(=O)Nc2ccccc2C(=O)NN2CCOCC2)cc1OC	.	-4.4%	.	-0.8%	.	.
COc1ccc(/C=N/n2c(COc3ccccc3)n[nH]c2=S)cc1OC	.	-0.6%	5.01µM*	-0.2%	-2.5%	?
CCOC(=O)Cc1csc(NC(=O)c2sc3nc4ccc(CC)cc4cc3c2N)n1	?	2.0%	-1.5%	39.8µM*	-26.8%	-15.4%
COc1cccc(CN(C)C(=O)c2cc(COc3ccc4ncccc4c3)on2)c1	5.9%	.	?	2.2%	6.31µM*	0.2%
CN(C)S(=O)(=O)c1cccc(NC(=O)c2ccc(COc3ccccc3)cc2)c1	.	.	-44.2%	-0.6%	6.31µM*	7.3%
O=C(C[N+]12CCCc3cccc(c31)CCC2)c1ccc2ccccc2c1	.	-21.4%	.	.	.	.
CC1=CC(C)(C)N(C(=O)CN2C(=O)c3ccccc3C2=O)c2ccc(C)cc21	4.1%	-0.2%	?	3.0%[38.3 µM]	20µM*	?
Cc1nnc(N/N=C/c2ccccc2F)n1N	.	-0.3%	-35.9%	0.1%	?	-7.3%
O=S(=O)(Nc1ccc(Cl)cc1)c1ccc(N2CCOCC2)c(NC(=S)NCCN2CCOCC2)c1	0.6%	.	42.8%	-1.0%	-4.3%	3.98µM*
O=C(c1cc(COc2ccc3ncccc3c2)on1)N1CCCC1	.	-13.7%	?	1.2%	12.6µM*	9.2%
CC(C)(O)C1Cc2cc(/C=C/C(=O)O)c(O)cc2O1 (stereo unspecified)	12.2%	.	-19.1%	-1.2%	-7.0%	6.31µM*
O=C/C(=C\Nc1ccc(Cl)cn1)c1nc2cc(Cl)ccc2o1	3.5%	-1.4%	?	2.4%	-3.4%	4.7%
CCCCOc1ccc(CSCCN)cc1Cl	0.9%	-2.1%	1.26µM*	-0.1%	2µM*	-8.9%
SMILES	Epigenetic reg	ClpP mod	RORg inh	PINK1 modulator	Gal4-VP16 FLuc	Sfp inh
Cc1cccc(C(=O)NN/C=C/C(=O)c2ccccc2)c1	.	-0.2%	6.31µM*	1.7%	5.01µM*	14.7%
CCCSc1ncc(Cl)c(C(=O)Nc2sc3c(c2C(=O)OC)CCCC3)n1	1.9%	0.4%	.	1.4%	.	.
OCCN(CCO)c1ccc(C(c2ccccc2Cl)c2ccc(N(CCO)CCO)cc2Cl)c(Cl)c1	-0.9%	1.7%	14.1µM*	-2.1%	?	-10.2%
O=C1CCN(Cc2ccco2)C(=S)N1	.	.	.	1.4%	.	.
COc1cc(/C=C/c2ccccc2)oc(=O)c1	.	.	9.1%	.	-4.5%	.
CCSC1(SCC)N=C(N)C2(C#N)C(c3ccc(OC)c(OC)c3OC)C12C#N (stereo unspecified)	-15.9%	0.7%	11.2µM*	0.4%	2.51µM*	-48.7%
O=C(/C=C/NNC(=O)c1ccc(Br)cc1)c1ccccc1	-1.4%	0.5%	?	-0.2%	-1.0%	16.2%
CN1CCc2c(OCC(=O)N3N=C(c4cccs4)CC3c3ccc(F)cc3)cccc2C1=O (stereo unspecified)	-1.0%	?	-37.1%	-0.2%	0.8%	-7.3%
Cc1cccc(C)c1NC(=O)CN1C(=O)S/C(=C\c2cccn2-c2cccc(C(=O)O)c2)C1=O	0.0%	28.2µM*	2.1%	2.2%	-14.7%	-16.8%
COc1cc2c(cc1OC)C(c1ccc(SC)cc1)CC(=O)N2 (stereo unspecified)	.	-1.4%	41.0%	-0.3%	-10.9%	89.1µM*
CCc1ccccc1NC(=O)Cn1nnc(-c2nc(-c3ccc(C)cc3)no2)c1N	2.1%	-2.5%	.	-0.6%	.	.
CC(=O)COc1ccc2c(C)c(-c3ccccc3)c(=O)oc2c1	-0.1%	.	-3.0%	-0.3%	?	20.5%
O=C1N/C(=C/c2cccn2-c2ccccc2)C(=O)N1Cc1ccc(F)cc1	7.08µM*	0.8%	30.2%	?	10µM*	44.7µM*
COc1ccc(-c2nc3ccccc3n2Cc2ccc(C)cc2)cc1	-0.7%	?	12.6µM*	23.6%	?	-27.6%
CCOc1ccc(NC(=O)c2c(NC(=O)CN3CCN(C)CC3)sc3c2CCC3)cc1	.	.	41.6%	.	-0.5%	-22.6%
Cc1ccc(-c2c(C(=O)N/N=C/c3ccc4c(c3)OCO4)nnn2-c2nonc2N)cc1	.	4.0%	-18.3%	-0.4%	0.6%	20.2%
Fc1ccc(-c2nnc(CN3CCN(c4ccccn4)CC3)o2)cc1	-0.9%	-3.7%	.	-0.4%	.	.
O=C(COc1cccc2cccnc12)N1CCc2ccccc2C1	-1.0%	-7.4%	17.6%	-1.0%	8.5%	3.2%
CCOC(=O)C1=C(C)N(CCCC(=O)O)C(=O)NC1c1ccc(Cl)cc1 (stereo unspecified)	.	-0.5%	12.4%	1.8%	8.4%	10.1%
COc1cccc(/C=C/C(=O)OCC(=O)N2c3ccccc3CC2C)c1OC (stereo unspecified)	.	-0.1%	.	0.5%	.	.
COc1ccc2c(CNCc3ccco3)c(C(=O)O)n(Cc3cccc(F)c3)c2c1	-2.2%	-23.8%	.	-0.3%	.	.
CC1CCN(S(=O)(=O)c2cccc(-c3cn4cc(Cl)ccc4n3)c2)CC1	3.8%	35.5µM*	42.8%	2.8%	1.6%	30.8%
COc1ccc2nc(SCC(=O)Nc3cc(OC)c(OC)cc3C(=O)O)c(C)cc2c1	-2.4%	-1.9%	-10.7%	1.2%	-5.7%	79.4µM*

Screening data (PubChem BioAssay)
